Compound activity (PubChem)
Shown are actives, neighbours in structure and some others; about 8.7% of the full set was active somewhere.
hDAT+cocaine: modulates human dopamine transporter uptake under cocaine; LLC-PK1 hDAT cells, [14C]-dopamine uptake with cocaine IC80; actives deviate in either direction; B-score at 10 µM; Q01959; hit rate 1.3% among 110,000;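 active = Z score or B-score, a plate-position-corrected score, falls beyond the plate's 99.7% confidence bounds, in either direction; inactive = both scores lie inside the 99.7% bounds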
PostGolgi yeast: growth inhibition of a yeast mutant, post-Golgi transport screen; post-Golgi transport phenotypic cell assay; inhibition, % at 10 µM; hit rate 0.9% among 98,000; AID 739;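 also: yeast cells grown in 1536-well plates; yeast grown about 18 h at 30C before absorbance read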
Smad3 inh: blocks human Smad3 binding to FoxH1 peptide; P84022; TR-FRET Smad3/Dy647-FoxH1 peptide binding, europium anti-His; inhibition, % at 25 µM; hit rate 0.29% among 88,000; AID 630;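 active = compounds that reduce the energy-transfer binding signal between the protein and its labelled peptide by more than half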
Target sequence (P84022 whole entry, looked up): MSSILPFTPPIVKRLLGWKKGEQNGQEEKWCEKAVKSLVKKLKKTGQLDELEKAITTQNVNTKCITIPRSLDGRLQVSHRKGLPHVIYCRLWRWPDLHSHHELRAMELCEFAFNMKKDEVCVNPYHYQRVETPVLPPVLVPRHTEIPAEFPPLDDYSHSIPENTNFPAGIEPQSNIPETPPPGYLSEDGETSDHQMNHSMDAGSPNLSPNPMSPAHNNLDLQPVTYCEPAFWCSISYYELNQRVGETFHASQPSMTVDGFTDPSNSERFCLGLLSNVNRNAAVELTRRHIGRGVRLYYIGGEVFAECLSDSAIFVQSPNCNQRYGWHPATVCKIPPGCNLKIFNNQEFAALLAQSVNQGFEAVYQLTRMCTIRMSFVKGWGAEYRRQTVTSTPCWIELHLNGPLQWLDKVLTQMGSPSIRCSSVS
TNAP act mid DEA: activators of human TNAP at intermediate phosphate acceptor; P05186; AID 813; 64,000 tested, under 10 active; activation factor at 20 µM; purified TNAP, CDP-star luminescence, 100 mM DEA, 30 min; hits give high values; scale: 0 levamisole-inhibited, 1 vehicle-only enzyme;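 active = activation factor of at least 2 at 20 µM, relative to controls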
PostGolgi ctrl: growth of the yeast control strain, post-Golgi counter-screen; efflux-deficient yeast background strain, growth absorbance A615, 16 h; inhibition, % at 10 µM; hit rate 5% among 98,000
Cav3 T inh: blocks human Cav3.2 T-type calcium channel. O95180. Cav3.2-expressing cells, Fluo-4 calcium fluorescence FDSS; hits give low values. B-score at 10 µM. hit rate 4% among 100,000. AID 449739;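 active = single-dose well whose peak fluorescence ratio is a statistical outlier from its plate by either plate-standardised score or position-corrected B-score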
Numbers stand for hits; 0 = inactive; - = no result shown. Rule as the data show it, unless noted: active = inhibition above about 30%; inactive = the rest.

SMILES | hDAT+cocaine | PostGolgi yeast | Smad3 inh | TNAP act mid DEA | PostGolgi ctrl | Cav3 T inh
CS(=O)(=O)N1CCC(C(=O)NCCN2CCN(Cc3ccccc3)CC2)CC1 | 0 | 31 | 0 | 0 | 0 | 0
Cc1cc2cc(CCNC(=O)c3c(-c4ccccc4Cl)noc3C)c(=O)[nH]c2cc1C | 0 | 0 | 0 | 0 | 0 | -3.72
COc1cc(C(=O)Nc2nnc(-c3sccc3C)s2)cc(OC)c1OC | 0 | 0 | 0 | 0 | 36 | 0
CCSCc1nnc(SCC(=O)Nc2nc3ccccc3s2)n1C | 0 | 0 | 0 | 0 | 36 | 0
CCO[C@H]1OC(C(N)=O)=C[C@@H](c2ccccc2)[C@@H]1CCCO | 0 | - | - | - | - | 0
O=C(Oc1ccc2c3c(c(=O)oc2c1)CCC3)c1ccco1 | 0 | 0 | 0 | - | 0 | 0
COc1cccc(-c2[nH]nc3c2C(c2ccc(C)o2)C(C#N)=C(N)O3)c1 (configuration not stated) | 0 | 0 | 0 | - | 0 | 0
CN=C1S/C(=C\c2ccc(N3CCOCC3)c(F)c2)C(=O)N1C | 0 | 0 | - | - | 0 | 0
CN1C[C@@H]2C(c3ccccc3)C3(c4cccnc4)CC2(C3)[C@H]1c1ccccc1 (some centres not stated) | 0 | - | - | - | - | 0
COC(=O)c1ccc(C)c(NC(=O)Cn2cnc3ccccc3c2=O)c1 | 0 | 0 | 0 | 0 | 0 | 0
CCc1cccc(CC)c1NC(=O)CSc1nc2ccc(N3C(=O)C4C5C=CC(C5)C4C3=O)cc2s1 (configuration not stated) | 0 | 0 | - | - | 30 | 0
Cc1nnc(SCC(=O)Nc2ccc(Cl)cn2)[nH]c1=O | 0 | - | 0 | - | - | 0
Brc1ccccc1OCCOCCOc1cccc2cccnc12 | 0 | 0 | - | - | 0 | -4.7
COc1ccc(CCNc2oc(COc3ccccc3F)nc2C#N)cc1OC | 0 | 0 | 0 | 0 | 0 | -5.1
COc1cccc(C(=O)OCC(=O)Nc2ccccc2N2CCOCC2)c1 | - | 0 | 0 | 0 | 38 | 0
CS(=O)(=O)Nc1ccc(C(=O)NCc2cccnc2)cc1 | 0 | 0 | 0 | 0 | 31 | 0
CC(C)CC(=O)NC(NC(=S)Nc1sc2c(c1C#N)CCCC2)C(Cl)(Cl)Cl (configuration not stated) | 0 | 0 | - | - | 0 | -5.3
COc1ccc(Cl)cc1NC(=O)CC(C)=O | 0 | 0 | 0 | 0 | 0 | 0
COc1ccc(OC)c2c1C(=O)c1ccccc1C2=O | 0 | 0 | - | - | 0 | -8.9
O=C(NC(NC(=S)Nc1ccccc1)C(Cl)(Cl)Cl)c1cccc(Cl)c1 (configuration not stated) | 0 | 0 | - | - | 0 | 0
c1ccc(N2CCN(c3ncnc4c3oc3ccccc34)CC2)cc1 | - | 0 | 0 | 0 | 34.8 | -
N#Cc1c(N)nc(SCc2ccncc2)c(C#N)c1-c1cccs1 | 0 | 0 | 0 | 0 | 49 | 0
Clc1ccc(OCCCc2nc(-c3ccncc3)no2)c(Cl)c1 | 0 | 92 | 0 | - | 95 | 0
Cn1cc(C(=O)c2ccccc2)cc1-c1nc2ccccc2n1C | 2.6 | 0 | 0 | 0 | 0 | 0
Cc1ccc(S(=O)(=O)c2c(C)cc(C)nc2Oc2cccc(C(F)(F)F)c2)cc1 | 0 | 0 | - | - | 0 | -6.3
SMILES | hDAT+cocaine | PostGolgi yeast | Smad3 inh | TNAP act mid DEA | PostGolgi ctrl | Cav3 T inh
Cc1cc(C)nc(SCCn2c(N3CCCCC3)nc3c2c(=O)n(C)c(=O)n3C)n1 | 0 | 0 | 0 | 0 | 0 | 0
Cc1c(NC(=O)C(C)OC(=O)[C@@H](NC(=O)c2ccccc2)C(C)C)c(=O)n(-c2ccccc2)n1C (some centres not stated) | 0 | 0 | 0 | - | 30.6 | 0
CCN(CC)c1ccc(NC(=O)c2ccc(Br)o2)cc1 | 0 | 0 | 0 | 0 | 0 | 0
O=C(Nc1ccc(F)cc1)c1cc(S(=O)(=O)Nc2ccc(F)cc2)cs1 | 0 | 0 | - | - | 0 | -5.76
CCN(CC)c1ccc(-c2nn3c(-c4n[nH]c5c4CCC5)nnc3s2)cc1 | 0 | 0 | 0 | 0 | 43 | 0
Cc1ccc(/C(=N\O)c2oc3c(C)c4oc(=O)cc(C)c4cc3c2C)cc1 | - | - | 0 | - | - | -
Cn1c(=O)c2[nH]c(CN(Cc3ccccc3)Cc3ccccc3)nc2n(C)c1=O | - | 0 | 0 | 0 | 0 | -
Cc1c(C(=O)c2ccc(Cl)cc2Cl)cnc2cc3c(cc12)OCO3 | -8.5 | - | 0 | - | - | -4
Cc1ccccc1NC(=O)N1CCCC(c2nc(-c3ccc(F)cc3)no2)C1 (configuration not stated) | 3 | 0 | 0 | 0 | 0 | 0
COc1ccccc1-c1cc(C(F)(F)F)nc(S(C)(=O)=O)n1 | - | 46.2 | 0 | - | 86.0 | -
c1ccc(NC2=Nc3ccccc3CS2)cc1 | 0 | 0 | 0 | 0 | 0 | 0
CCn1c(=N)n(CCOc2ccc(OC)cc2)c2ccccc21 | 0 | 0 | 0 | 0 | 0 | 0
